Values without a mark were called inactive. For some assays here: Potency and affinity values are given separately. Activity calls are given as the source filed them. Unless noted, how the calls were made is not given here.

The nature of test [1]: antimalarial activity against Dd2 strain (AID 2302;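 active means growth inhibition above 50% at the single 2 µM test dose, taken to imply half-maximal potency below 2 µM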;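 further: 0% = DMSO untreated growth and 100% = chloroquine plus artemisinin killed control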). To be noted: P. falciparum Dd2 in RBCs, LDH growth readout, 72 h; at 2 µM; stronger effect = higher value.
A short description of test [2]: human hepatoma cell viability loss – ATP luminescence, cytotoxicity control for P. falciparum antimalarial project, primary screen (AID 2303;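 active means inhibition above 50%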;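 further: 0% = DMSO wells and 100% = digitonin-killed cells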). To be noted: HepG2 viability, 24-48 h, at 10 µM, stronger effect = higher value.
Test [3] has as its target L-lactate dehydrogenase (Plasmodium falciparum (isolate CDC / Honduras)) (UniProt Q27743). The test can be described thus: PfLDH activity inhibition – cell lysate, 3D7 strain, counter-screen for P. falciparum growth inhibition project (AID 2304).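 Further: 0% = vehicle and 100% = reference inhibitor.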 To be noted: P. falciparum 3D7 crude extract, LDH APAD/NBT absorbance; at 2 µM; stronger effect = higher value. Background: A counterscreen serves to expose hits that act by an unwanted route or on another target.

A short description of test [4]: inhibition of 3D7 malaria parasite growth – strain 3D7 (AID 2306).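 Further: 0% = DMSO wells and 100% = chloroquine plus artemisinin control wells.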 The settings on record: P. falciparum 3D7 erythrocytic growth, LDH absorbance, 72 h; at 2 µM; stronger effect = higher value.
Test [5] has as its target Calcium-dependent protein kinase 1 (Plasmodium falciparum (isolate 3D7)) (UniProt P62344). The test can be described thus: PfCDPK1 kinase inhibitors, biochemical, TCAMS library (AID 1159585; cut-off not given, nearly all actives have IC50 up to about 0.98 µM;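 further: inhibitors leave more ATP so luminescence rises with inhibition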). The settings on record: recombinant PfCDPK1, Kinase-Glo ATP depletion luminescence.
Test [6] concerns the target Plasmodium falciparum protein kinase 6 (PK6, PF3D7_1337100) (UniProt Q8IDW1). The test can be described thus: PfPK6 kinase inhibitors, biochemical, TCAMS library (AID 1159586). The settings on record: recombinant PfPK6, Kinase-Glo ATP depletion luminescence. A general note: Kinase-Glo measures the ATP left after a reaction by luminescence.
Test [7] addresses Protein kinase 7 (PK7), Plasmodium falciparum 3D7 (PF3D7_0213400) (UniProt Q7YTF7). Briefly: inhibition of Plasmodium PK7 catalytic activity – biochemical, TCAMS antimalarial set, Kinase-Glo luminescence (AID 1159587). The settings on record: recombinant PfPK7, Kinase-Glo ATP depletion luminescence.
Test [8] concerns the target Calcium-dependent protein kinase 4 (Plasmodium falciparum (isolate 3D7)) (UniProt Q8IBS5). Briefly: PfCDPK4 kinase inhibitors, biochemical, TCAMS library (AID 1159588; cut-off not given, nearly all actives have IC50 up to about 0.91 µM). The settings on record: recombinant PfCDPK4, Kinase-Glo ATP depletion luminescence.

Chain of Calcium-dependent protein kinase 1 (Plasmodium falciparum (isolate 3D7)) (P62344 whole entry, looked up): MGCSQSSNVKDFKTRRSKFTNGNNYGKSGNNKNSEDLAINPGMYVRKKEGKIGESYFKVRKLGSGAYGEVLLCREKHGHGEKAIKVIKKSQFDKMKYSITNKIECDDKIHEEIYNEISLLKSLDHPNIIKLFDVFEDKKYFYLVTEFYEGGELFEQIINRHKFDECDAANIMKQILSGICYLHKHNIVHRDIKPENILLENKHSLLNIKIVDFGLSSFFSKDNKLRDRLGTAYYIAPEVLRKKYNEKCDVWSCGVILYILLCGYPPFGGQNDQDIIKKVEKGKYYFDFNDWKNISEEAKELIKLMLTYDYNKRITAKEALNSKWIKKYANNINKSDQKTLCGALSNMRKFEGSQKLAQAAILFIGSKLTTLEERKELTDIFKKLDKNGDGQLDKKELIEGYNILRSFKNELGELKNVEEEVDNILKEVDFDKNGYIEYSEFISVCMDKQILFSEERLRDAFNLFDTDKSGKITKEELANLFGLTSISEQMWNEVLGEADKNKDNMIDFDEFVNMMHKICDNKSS
Chain of Protein kinase 7 (PK7), Plasmodium falciparum 3D7 (PF3D7_0213400) (Q7YTF7 1-343): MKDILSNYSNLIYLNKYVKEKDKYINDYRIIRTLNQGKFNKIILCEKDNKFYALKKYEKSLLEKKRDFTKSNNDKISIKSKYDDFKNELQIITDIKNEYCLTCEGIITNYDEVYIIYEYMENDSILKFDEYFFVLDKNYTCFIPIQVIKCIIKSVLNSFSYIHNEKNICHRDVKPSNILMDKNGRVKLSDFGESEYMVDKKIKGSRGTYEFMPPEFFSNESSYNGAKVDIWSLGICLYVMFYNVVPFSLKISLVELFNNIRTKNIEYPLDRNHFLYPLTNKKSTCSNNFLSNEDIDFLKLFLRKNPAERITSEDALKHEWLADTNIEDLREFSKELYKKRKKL
Chain of L-lactate dehydrogenase (Plasmodium falciparum (isolate CDC / Honduras)) (Q27743 whole entry, looked up): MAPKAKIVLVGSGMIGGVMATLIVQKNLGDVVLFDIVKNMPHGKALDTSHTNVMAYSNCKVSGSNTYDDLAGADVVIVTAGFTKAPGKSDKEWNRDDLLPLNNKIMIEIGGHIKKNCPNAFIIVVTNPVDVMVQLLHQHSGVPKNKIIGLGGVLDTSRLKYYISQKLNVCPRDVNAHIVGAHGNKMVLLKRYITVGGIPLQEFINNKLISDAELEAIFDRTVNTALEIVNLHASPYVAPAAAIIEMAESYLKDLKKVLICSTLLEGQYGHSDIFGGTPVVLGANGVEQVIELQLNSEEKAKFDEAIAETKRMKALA
Chain of Calcium-dependent protein kinase 4 (Plasmodium falciparum (isolate 3D7)) (Q8IBS5 whole entry, looked up): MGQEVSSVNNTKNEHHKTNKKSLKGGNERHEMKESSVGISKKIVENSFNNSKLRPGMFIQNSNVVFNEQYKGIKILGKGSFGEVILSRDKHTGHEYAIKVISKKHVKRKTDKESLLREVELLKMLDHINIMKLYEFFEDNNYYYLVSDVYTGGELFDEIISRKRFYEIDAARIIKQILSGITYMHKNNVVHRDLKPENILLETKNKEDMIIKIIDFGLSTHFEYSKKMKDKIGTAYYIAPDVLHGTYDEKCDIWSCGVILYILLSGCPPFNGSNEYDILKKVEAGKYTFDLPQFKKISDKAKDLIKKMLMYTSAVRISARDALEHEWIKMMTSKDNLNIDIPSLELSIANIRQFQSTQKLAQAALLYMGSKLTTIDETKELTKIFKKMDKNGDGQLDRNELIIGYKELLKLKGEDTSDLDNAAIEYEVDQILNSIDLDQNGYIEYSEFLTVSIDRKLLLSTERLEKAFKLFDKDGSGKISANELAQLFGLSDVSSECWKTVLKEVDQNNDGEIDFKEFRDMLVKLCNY
Chain of Plasmodium falciparum protein kinase 6 (PK6, PF3D7_1337100) (Q8IDW1 1-305): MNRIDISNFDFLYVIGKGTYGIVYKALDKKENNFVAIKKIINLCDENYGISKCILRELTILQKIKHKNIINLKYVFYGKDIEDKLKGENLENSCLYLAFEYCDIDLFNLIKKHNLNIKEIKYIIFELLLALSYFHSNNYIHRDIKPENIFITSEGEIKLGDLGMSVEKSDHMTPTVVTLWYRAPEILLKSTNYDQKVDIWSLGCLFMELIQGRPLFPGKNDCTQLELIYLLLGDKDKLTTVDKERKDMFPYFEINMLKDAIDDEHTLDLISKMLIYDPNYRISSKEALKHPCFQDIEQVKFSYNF

One may read the inhibition as the relative decrease from the control value, in per cent. For the compound `COc1cccc(CNC(=O)c2cnc(N3CCN(c4ccncc4)CC3)c(Cl)c2)c1`, the growth inhibition is 12% in test [1] and 89% (active) in test [4]. Moreover, the inhibition was 25% in test [2] and 5% in test [3]. Besides, the result in test [5], in test [6], in test [7] and in test [8] was inactive.

For the compound `COc1ccc(Cl)cc1N1CCN(CCCNC(=O)c2ccc(-c3nc4cc5ccccc5cc4[nH]3)c(F)c2)CC1`, the growth inhibition is 62% (active) in test [1] and 99% (active) in test [4]. Also, the results for the inhibition in test [2] and in test [3] were 12% and -3%, respectively. Further, the result in test [5], in test [6], in test [7] and in test [8] was inactive.

Regarding `CN1CCN(c2cccc(-c3nnc(-c4cccc(OCC(=O)NCc5ccc(C(F)(F)F)cc5)c4)o3)c2)CC1`, the growth inhibition is 86% (active) in test [1] and 98% (active) in test [4]. Moreover, the values for the inhibition in test [2] and in test [3] were 10% and -4%, respectively. The result in test [5], in test [6], in test [7] and in test [8] was inactive.

As to `CC(C)CNCc1cccc(-c2ccc(CNC3CCN(Cc4ccccc4)CC3)cc2)c1`, the growth inhibition was 99% (active) in test [1] and 100% (active) in test [4]. Moreover, the inhibition in test [2] was 44%; in test [3], 3%. Further, the result in test [5], in test [6], in test [7] and in test [8] was inactive.

For the compound `COc1ccc(CNCc2ccccc2)cc1-c1ccc(S(=O)(=O)NCCN2CCCC2)cc1`, the growth inhibition in test [1] is 39%; in test [4], 96% (active). The inhibition in test [2] was 38%; in test [3], -1%. Also, the outcome in test [5], in test [6], in test [7] and in test [8] was inactive.

Regarding `CCOC(=O)C(C)(C)Oc1ccc(C(=C2CC(C)(C)CC(C)(C)C2)c2ccc(O)cc2)cc1`, the growth inhibition is 78% (active) in test [1] and 92% (active) in test [4]. Moreover, the figures for the inhibition in test [2] and in test [3] were -3% and 1%, respectively. The outcome in test [5], in test [6], in test [7] and in test [8] was inactive.

For the compound `Cc1cc(O)c(-c2cc(C(=O)Nc3cccnc3)[nH]n2)cc1C`, the growth inhibition in test [1] and in test [4] was 97% (active) throughout. In addition, the results for the inhibition in test [2] and in test [3] were 12% and -7%, respectively. Besides, the outcome in test [5], in test [6], in test [7] and in test [8] was inactive.

For the compound `Cc1cccc2[nH]c(-c3cccc(-c4cccc(CNCCCN5CCCC5=O)c4)c3)nc12`, the growth inhibition in test [1] is 76% (active); in test [4], 100% (active). The values for the inhibition in test [2] and in test [3] were 9% and 2%, respectively. Besides, the result in test [5], in test [6], in test [7] and in test [8] was inactive.

As for `CC(C)(CNC(=O)[C@@H]1CCCN(Cc2ccc(Cl)cc2)C1)c1nc(-c2ccc(Cl)c(O)c2)c(-c2ccncc2)[nH]1`, the growth inhibition in test [1] was 37%; in test [4] it was 97% (active). In addition, the inhibition is 66% (active) in test [2] and -2% in test [3]. For the same compound, the result in test [5], in test [6], in test [7] and in test [8] was inactive.

In the case of `O=C(Nc1ccccc1O)c1ccc(Oc2cccc(C(=O)Nc3ccccc3O)c2)cc1`, the results for the growth inhibition in test [1] and in test [4] were 70% (active) and 97% (active), respectively. The figures for the inhibition in test [2] and in test [3] were 33% and -1%, respectively. Besides, the result in test [5], in test [6], in test [7] and in test [8] was inactive.

As to `CC1(C)N=C(N)N=C(N)N1OCCCCOc1ccccc1`, the growth inhibition in test [1] and in test [4] was 95% (active) each time. In addition, the inhibition was 60% (active) in test [2] and -1% in test [3]. Besides, the outcome in test [5], in test [6], in test [7] and in test [8] was inactive.

Regarding `CC(C)(C)c1ccc(N2C(N)=NC(N)=NC2(C)C)cc1`, the growth inhibition in test [1] is -2%; in test [4], 93% (active). Also, the inhibition in test [2] is 27%; in test [3] it was -2%. In addition, the result in test [5], in test [6], in test [7] and in test [8] was inactive.

With `COc1ccc(C(C(=O)NC2CCN(C[C@H](O)c3ccnc4ccc(OC)cc34)CC2)N2CCN(Cc3ccccc3)CC2)cc1` (some centres not stated), the growth inhibition is 72% (active) in test [1] and 100% (active) in test [4]. In addition, the inhibition is 18% in test [2] and -9% in test [3]. Besides, the result in test [5], in test [6], in test [7] and in test [8] was inactive.

In the case of `CCNc1cc(C)nc(Nc2ccc(NS(=O)(=O)c3ccccc3)cc2)n1`, the results for the growth inhibition in test [1] and in test [4] were 54% (active) and 100% (active), respectively. Also, the results for the inhibition in test [2] and in test [3] were 41% and -3%, respectively. In addition, the outcome in test [5], in test [6], in test [7] and in test [8] was inactive.

For the compound `O=c1cc(NCCCNCc2cc(F)cc(C(F)(F)F)c2)[nH]c2ccccc12`, the growth inhibition in test [1] was 15%; in test [4] it was 92% (active). The results for the inhibition in test [2] and in test [3] were -6% and 1%, respectively. The result in test [5], in test [6], in test [7] and in test [8] was inactive.

In the case of `CC(CNC(=O)c1cc2c(Cl)cc(Cl)cc2[nH]1)CNc1cc(=O)c2ccccc2[nH]1` (configuration not stated), the growth inhibition in test [1] was 11%; in test [4], 97% (active). Besides, the inhibition was 11% in test [2] and 5% in test [3]. Moreover, the outcome in test [5], in test [6], in test [7] and in test [8] was inactive.

Take `CN(C)CCNC(=O)N1CCCN(c2ncnc3cc(-c4ccccc4)sc23)CC1`: the growth inhibition is 37% in test [1] and 96% (active) in test [4]. For the same compound, the inhibition in test [2] and in test [3] was 5% throughout. The result in test [5], in test [6], in test [7] and in test [8] was inactive.

Turning to `CS(=O)(=O)c1ccc2nc(NC(=O)c3csnn3)sc2c1`, the growth inhibition in test [1] was 95% (active); in test [4] it was 90% (active). The figures for the inhibition in test [2] and in test [3] were 3% and 0%, respectively. In addition, the result in test [5], in test [6], in test [7] and in test [8] was inactive.

Turning to `O=C1c2cc(I)ccc2SC1c1ccccc1` (configuration not stated), the results for the growth inhibition in test [1] and in test [4] were 98% (active) and 96% (active), respectively. For the same compound, the results for the inhibition in test [2] and in test [3] were -7% and -2%, respectively. Besides, the result in test [5], in test [6], in test [7] and in test [8] was inactive.

These data come from PubChem BioAssay.
